Compounds with a hit are over-represented: about 1.8% of the library has one in this group of screens.
Jurkat NFkB inh: lowers PMA/ionomycin-induced NF-kB signal in Jurkat cells; PMA/ionomycin-induced NF-kB luciferase reporter, luminescence; inhibition, % at 4 µM; actives 0.53% (n = 330,000); in the data active = inhibition above about 50%
697 NFkB inh: inhibitors of the PMA/ionomycin-induced NF-kB reporter in 697 B cells; 697 B-cell NF-kB luciferase reporter, 16 h; inhibition, % at 4 µM; actives 0.33% (n = 330,000); AID 435022; in the data active = inhibition above about 35%
Beta apoptosis: beta cell apoptosis inhibition; INS-1E cytokine-induced death, ATP luminescence, 48 h; percent of positive-control rescue, neutral wells zero; protection from apoptosis, % (no concentration beside the values); AID 435005; actives 0.8% (n = 300,000);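 active = Every replicate reaches about 75%, or at least half do and their mean reaches it too, limit read from the data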;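 note: 0% = cytokine-treated negative control wells and 100% = positive control rescue; higher means more ATP so stronger rescue from cytokine killing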
Gli-Sufu antag: blocks Gli-Sufu signaling in a luciferase reporter. Sufu-KO-LIGHT fibroblasts, Gli luciferase reporter luminescence. inhibition, % at 5 µM. actives 0.74% (n = 340,000). AID 588413;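 active = inhibition above about 55%, limit read from the data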;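 note: 0% = DMSO-treated cells and 100% = wells with medium but no cells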
Jurkat NFkB conf: lowers PMA/ionomycin-induced NF-kB signal in Jurkat cells | shares compounds with Jurkat NFkB inh | Jurkat NF-kB luciferase, 16 h | inhibition, % at 4 µM | actives 27% (n = 2,700);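 active = inhibition reaching about 45% at 4 µM in either replicate, limit read from the data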;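 note: plate controls were PMA/ionomycin stimulated DMSO wells for no effect and unstimulated DMSO wells for full effect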
Active calls of the source: *.

Nc1nnnn1/N=C/C(Br)=C/c1ccccc1 was read as Jurkat NFkB inh 57.5*, 697 NFkB inh -60.9, Beta apoptosis 41.6, Gli-Sufu antag -4.4 and Jurkat NFkB conf 16.2.
Screening CS(=O)c1nc(-c2ccc(Br)cc2)cc(-c2ccccc2)c1C#N (configuration not stated) returned Jurkat NFkB inh 92.9*, 697 NFkB inh -188.0, Beta apoptosis 11.7, Gli-Sufu antag 5.2 and Jurkat NFkB conf 91.3*.
Cc1cccc(NS(=O)(=O)c2ccc(-c3cnc(C4CC4)o3)cc2)c1C was read as Jurkat NFkB inh 60.3*, 697 NFkB inh -28.0, Gli-Sufu antag 44.3 and Jurkat NFkB conf 66.2*.
`O=C1Nc2ccc(S(=O)(=O)NCC3CCCO3)c3cccc1c23` (configuration not stated) gave Jurkat NFkB inh -8.4, 697 NFkB inh 6.4, Beta apoptosis 2.7 and Gli-Sufu antag 2.8.
O=C(NCCOc1ccccc1F)c1cc([N+](=O)[O-])ccc1N1CCOCC1 was read as Jurkat NFkB inh 56.7*, 697 NFkB inh -7.9, Gli-Sufu antag -5.7 and Jurkat NFkB conf 29.5.
N#Cc1ccc(C(=O)Nc2nnc(-c3ccco3)o2)cc1 was read as Jurkat NFkB inh -20.2, 697 NFkB inh 9.0, Beta apoptosis -1.3 and Gli-Sufu antag 4.6.
For N#Cc1ccc(C(=O)OCCCc2cc3ccccc3c(=O)o2)cc1 the results were Jurkat NFkB inh 4.9, 697 NFkB inh 16.6, Beta apoptosis -5.8 and Gli-Sufu antag -6.4.
COc1cc(/C=N/Nc2nc(Nc3ccccc3)nc(-n3nc(C)cc3C)n2)cc(OC)c1OC was read as Jurkat NFkB inh 39.1, 697 NFkB inh 20.9, Beta apoptosis 71.6 and Gli-Sufu antag 14.8.
On1c(-c2ccc(Cl)cc2Cl)nc2ncccc21 was read as Jurkat NFkB inh -10.3, 697 NFkB inh -14.8, Beta apoptosis -4.3 and Gli-Sufu antag 24.1.
O=C(N1CCN(c2ccccn2)CC1)N1c2ccccc2Sc2ccccc21 was read as Jurkat NFkB inh 68.1*, 697 NFkB inh -30.1, Beta apoptosis 11.6, Gli-Sufu antag 16.0 and Jurkat NFkB conf 24.2.
CCOc1ccc(CN(C)C(=O)c2ccc3ccccc3n2)cc1 was read as Jurkat NFkB inh -5.3, 697 NFkB inh 5.8, Beta apoptosis -5.0 and Gli-Sufu antag -22.6.
CCOc1ccc2oc(C(=O)NC(C)(C)CC)c(C)c2c1 was read as Jurkat NFkB inh -38.3, 697 NFkB inh -47.8, Beta apoptosis 3.9 and Gli-Sufu antag -49.2.
For O=c1c2cnn(-c3ccccc3)c2ncn1Cc1ccccc1 the results were Jurkat NFkB inh 3.9, 697 NFkB inh -2.7, Beta apoptosis 3.9 and Gli-Sufu antag 0.1.
For Cn1cc(S(=O)(=O)NCc2cccs2)c(=O)n(C)c1=O the results were Jurkat NFkB inh -6.5, 697 NFkB inh 3.6, Beta apoptosis -5.0 and Gli-Sufu antag -1.8.
`Cc1nc(Cl)cc(N/N=C/c2ccc(O)cc2O)n1` gave Jurkat NFkB inh -13.7, 697 NFkB inh -33.0, Beta apoptosis 14.7 and Gli-Sufu antag 19.3.
`COc1cccc(C(=O)/C=C/Nc2cc(C)ccc2O)c1` gave Jurkat NFkB inh 67.4*, 697 NFkB inh -61.3, Beta apoptosis 2.6, Gli-Sufu antag 22.2 and Jurkat NFkB conf -8.1.
For CCN(CC)S(=O)(=O)c1ccc(C(=O)OC2CCCCC2CN(C)C)cc1 (configuration not stated) the results were Jurkat NFkB inh 2.3, 697 NFkB inh -29.2, Beta apoptosis 0.2 and Gli-Sufu antag -19.4.
Cc1cc(NC(=O)CSc2nnc3c(C)cc4c(C)ccc(C)c4n23)no1 was read as Jurkat NFkB inh 59.1*, 697 NFkB inh -34.3, Beta apoptosis 9.6, Gli-Sufu antag 12.5 and Jurkat NFkB conf 20.1.
For Cc1cc(C)cc(NC2=NC3(CCCCC3)N=C(N)N2)c1 the results were Jurkat NFkB inh 65.7*, 697 NFkB inh -1.8, Beta apoptosis -0.8, Gli-Sufu antag -3.7 and Jurkat NFkB conf 11.9.
For CCCCOc1ccc(CSCCNC(=S)Nc2ccccc2)cc1 the results were Jurkat NFkB inh 32.2, 697 NFkB inh -20.9, Beta apoptosis 13.9 and Gli-Sufu antag 25.1.
Screening Cc1cccc(N2CCN(C(=O)c3c(-c4ccccc4Cl)noc3C)CC2)c1C returned Jurkat NFkB inh 67.0*, 697 NFkB inh -4.9, Beta apoptosis 28.0 and Jurkat NFkB conf 51.0*.
COC(=O)c1ccc(C(=O)NC2CCCc3c2cnn3-c2ccccc2F)nc1 (configuration not stated) was read as Jurkat NFkB inh 56.0*, 697 NFkB inh -43.9, Beta apoptosis 16.2, Gli-Sufu antag 40.2 and Jurkat NFkB conf 24.0.
CCN1C(=O)c2cccc3c(S(=O)(=O)Nc4ncccc4C)ccc1c23 was read as Jurkat NFkB inh 7.5, 697 NFkB inh 33.6, Beta apoptosis 4.7 and Gli-Sufu antag 9.3.
CCN1CCN(c2cc(C)c3cc(NC(=O)c4ccc(OC)c(OC)c4)ccc3n2)CC1 was read as Jurkat NFkB inh 56.9*, 697 NFkB inh -63.1, Beta apoptosis 11.0, Gli-Sufu antag 6.9 and Jurkat NFkB conf 29.0.
CC(C)(C)[C@@H]1C=C(C(N)=O)O[C@H](OCc2ccc(CO)cc2)C1 was read as Jurkat NFkB inh -14.2, 697 NFkB inh -23.4, Beta apoptosis 8.2 and Gli-Sufu antag 5.8.
`N#CC1=C(N)Oc2c(ccc3cccnc23)C1c1ccccc1` (configuration not stated) gave Jurkat NFkB inh 65.6*, 697 NFkB inh -5.2, Beta apoptosis 97.2*, Gli-Sufu antag -5.8 and Jurkat NFkB conf 32.4.
O=C(Nc1ccc(S(=O)(=O)N2CCCC2)cc1)c1ccc(CN2CCc3ccccc3C2)cc1 was read as Jurkat NFkB inh 74.5*, 697 NFkB inh -15.2, Beta apoptosis 4.5, Gli-Sufu antag 51.5 and Jurkat NFkB conf 75.1*.
COCCOC(=O)c1[nH]c2c(c1C)C(=O)CC(c1ccco1)C2 (configuration not stated) was read as Jurkat NFkB inh 59.6*, 697 NFkB inh -14.6, Beta apoptosis 18.0, Gli-Sufu antag -4.0 and Jurkat NFkB conf 9.8.
Screening CCN(Cc1ccccc1)C(=O)c1ccc(C)c(S(=O)(=O)N2CCCCC2)c1 returned Jurkat NFkB inh 16.3, 697 NFkB inh 4.9, Beta apoptosis -9.8 and Gli-Sufu antag 2.1.
`COc1cc(C(=O)OCC(=O)Nc2sccc2C(N)=O)cc(OC)c1OC` gave Jurkat NFkB inh 53.9*, 697 NFkB inh -44.1, Beta apoptosis 22.7, Gli-Sufu antag 9.0 and Jurkat NFkB conf 24.1.
`COc1cc(NC(=O)c2cc(-c3ccc4c(c3)OCO4)on2)cc(OC)c1OC` gave Jurkat NFkB inh 66.3*, 697 NFkB inh 3.5, Beta apoptosis -4.4, Gli-Sufu antag 12.0 and Jurkat NFkB conf 25.4.
